Reference: PubChem BioAssay (NCATS)
Where “and” joins values, the source holds several entries; their conditions need not be identical. Equal entries are not always repeated. Inconclusive results are not listed. A call without a number means that no potency is given here. Some compounds were tested as several samples or in several runs, with calls that do not always agree. Calls of active or inactive are those of the source. Calls follow the shape of the dose curve; as a rule, active = well fitted curve in the direction sought with a large enough effect; inconclusive = small, poorly fitted or top-dose-only effect, or another doubt; inactive = no such curve, though single readings can be large; an effect the other way counts as inactive or inconclusive.

Experiments:
[1] = qHTS to identify inhibitors of the type 1 interferon - major histocompatibility complex class I in skeletal muscle: primary screen against the NCATS LOPAC collection (AID 1347405);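 also: lytic HiBiT luminescence reporting HLA-B protein level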; also: potency is read from the fitted curve at half-maximal effect
Procedure, shortened: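 Immortalized human C25cl48 myoblasts with HiBiT knocked into endogenous HLA-B*08:01 were stimulated with 4.0 ng/ml IFN-beta and given compounds in a 7-point, 1:4.3 titration from 46 uM final; after 24 hrs, lytic HiBiT luminescence was read.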

[2] = qHTS to identify inhibitors of the type 1 interferon - major histocompatibility complex class I in skeletal muscle: primary screen against the NCATS Pharmaceutical Collection (AID 1347407);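 also: luminescence of HiBiT knocked into endogenous HLA-B as interferon-induced MHC class I level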; also: potency is read from the fitted curve at half-maximal effect
Procedure, shortened: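 Immortalized human myoblasts (C25cl48) with HiBiT knocked into endogenous HLA-B*08:01 were stimulated with 4 ng/ml IFN-beta and treated with compounds (8-point, 1:5, top 46 uM final) for 24 h at 37 C; HiBiT lytic luminescence read.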

[3] = qHTS for inhibitors of adenylyl cyclases using a fission yeast platform: a pilot screen against the NCATS LOPAC library (AID 1347410)
Procedure, shortened: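 S. pombe CHP2027 (AC9-GNAS-PDE4D2) carrying a PKA-repressed fbp1-GFP reporter was exposed to LOPAC compounds (final up to 57 µM) for 18 h at 30C in the dark, in EMM with histidine, lysine and uracil; GFP gain-of-signal read by laser scanning cytometry.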

[4] = qHTS to identify inhibitors of the type 1 interferon - major histocompatibility complex class I in skeletal muscle: primary screen against the NCATS Mechanism Interrogation Plate v5.0 (MIPE) Libary (AID 1347411); also: nearly all actives have a fitted effect of over 65% in size; also: potency is read from the fitted curve at half-maximal effect
Procedure, shortened: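 Immortalized human C25cl48 myoblasts with HiBit knocked into endogenous HLA-B*08:01 were stimulated with 4.0 ng/ml IFN-beta and exposed to compounds (11-point 1:3 titration, top 46 uM final) for 24 hrs at 37 C; HiBiT lytic luminescence measured.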

[5] = molecular target: Protein phosphatase 1D (Homo sapiens) (UniProt O15297); test: RapidFire Mass Spectrometry qHTS Assay for Modulators of WT P53-Induced Phosphatase 1 (WIP1) (AID 1347424);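 also: amount of dephosphorylated VEPPL-S-QETFS peptide product formed by WIP1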; also: potency is read from the fitted curve at half-maximal effect
Procedure, shortened: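 WIP1 (10 nM final) was preincubated 1 h at room temperature with compounds in Tris-HCl pH 7.5, 30 mM MgCl2, TCEP, EGTA, BSA; 2 uM VEPPL-pS-QETFS phosphopeptide was added for 5 min, quenched with formic acid, and dephosphorylated product quantified by RapidFire MS.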

[6] = molecular target: Protein phosphatase 1D (Homo sapiens) (UniProt O15297); test: Rhodamine-PBP qHTS Assay for Modulators of WT P53-Induced Phosphatase 1 (WIP1) (AID 1347425)
Procedure, shortened: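 Read-out: Rhodamine-PBP fluorescence (ex 525/em 598 nm) for released Pi, read each minute for 11 min after adding 10 uM VEPPL-pS-QETFS; signal taken as f1 minus pre-substrate f0. Enzyme 5 nM WIP1 with 1 hr room-temperature compound preincubation.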

[7] = Primary qHTS for inhibitors of La Crosse Virus (LACV) - induced cell death in SH-SY5Y cells (AID 1508616);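 also: top concentration of the series differs between compounds; higher means more rescue of cells from virus-induced death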
Procedure, shortened: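 Luminescent ATP readout (ATPLite 1step, 5 min room temperature) measured rescue from LACV-induced death after 6 days of infection at 0.01 MOI; normalized to infected DMSO wells and uninfected DMSO wells.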

[8] = molecular target: Calcium and integrin-binding protein 1 (Homo sapiens) (UniProt Q99828); test: Validation qHTS for Identification of Calcium Integrin Binding protein 1 (CIB1) Competitor (AID 1508618); also: potency is read from the fitted curve at half-maximal effect
Procedure, shortened: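 CIB1-GST (1 uM final) in 5 mM HEPES pH 7.4, 125 mM NaCl, 5 mM CaCl2, 0.01% Tween20 was preincubated 15 min at room temperature with compound (up to 114 uM), then FITC-alphaIIb peptide (100 nM) added for 15 min; fluorescence polarization read.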

[9] = molecular target: Calcium and integrin-binding protein 1 (Homo sapiens) (UniProt Q99828); test: Primary qHTS for Identification of Calcium Integrin Binding Protein 1 (CIB1) Competitor (AID 1508620); also: potency is read from the fitted curve at half-maximal effect
Procedure, shortened: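 Fluorescence polarization competition: CIB1-GST (1 uM final) preincubated with compound 15 min at room temperature, then FITC-labeled alphaIIb peptide (100 nM final) added for another 15 min. Polarization read at Ex 480/Em 540.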

[10] = Validation qHTS assay for inhibitors of Activation Induced Cytidine Deaminase (AID): UDG Counterscreen signal (AID 1347427); also: potency is read from the fitted curve at half-maximal effect
Procedure, shortened: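 Counterscreen read of UDG activity (2 U/mL, 4/3x) in the FRET deamination format with AID (1 uM, 4/3x), DJC20/DJC23 substrates (250 nM, 4x), 4 h at room temperature. NaOH stop, fluorescence at 560 ex/665 em.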

[11] = molecular target: Single-stranded DNA cytosine deaminase (Homo sapiens) (UniProt Q9GZX7); test: Validation qHTS assay for inhibitors of Activation Induced Cytidine Deaminase (AID): AID signal (AID 1347429); also: potency is read from the fitted curve at half-maximal effect
Procedure, shortened: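 AID and UDG were combined and compounds added at final up to 114 uM, then DJC20/DJC23 FRET substrate was added for 4 hr at room temperature. NaOH was then added for 30 min before fluorescence was read at 540/590 nm.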

[12] = molecular target: Calcium and integrin-binding protein 1 (Homo sapiens) (UniProt Q99828); test: Confirmatory qHTS for Identification of Calcium Integrin Binding Protein 1 (CIB1) Competitor (AID 1508617); conditions: CIB1 binding competition assay, biochemical qHTS; also: potency is read from the fitted curve at half-maximal effect; nearly all actives have a fitted effect of over 65% in size
Procedure, shortened: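 Fluorescence polarization competition: CIB1-GST (1 uM final) in 5 mM HEPES pH 7.4, 125 mM NaCl, 5 mM CaCl2, 0.01% Tween20 preincubated 15 min RT with compound (up to 114 uM), then FITC-alphaIIb peptide (100 nM) added, 15 min RT.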

Chain of Single-stranded DNA cytosine deaminase (Homo sapiens) (Q9GZX7 whole entry, looked up): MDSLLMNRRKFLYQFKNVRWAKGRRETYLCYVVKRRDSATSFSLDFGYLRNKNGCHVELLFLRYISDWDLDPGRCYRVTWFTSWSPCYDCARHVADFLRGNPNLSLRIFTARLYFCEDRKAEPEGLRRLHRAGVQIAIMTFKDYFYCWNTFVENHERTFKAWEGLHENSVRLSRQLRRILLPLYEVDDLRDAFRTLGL
Chain of Protein phosphatase 1D (Homo sapiens) (O15297 whole entry, looked up): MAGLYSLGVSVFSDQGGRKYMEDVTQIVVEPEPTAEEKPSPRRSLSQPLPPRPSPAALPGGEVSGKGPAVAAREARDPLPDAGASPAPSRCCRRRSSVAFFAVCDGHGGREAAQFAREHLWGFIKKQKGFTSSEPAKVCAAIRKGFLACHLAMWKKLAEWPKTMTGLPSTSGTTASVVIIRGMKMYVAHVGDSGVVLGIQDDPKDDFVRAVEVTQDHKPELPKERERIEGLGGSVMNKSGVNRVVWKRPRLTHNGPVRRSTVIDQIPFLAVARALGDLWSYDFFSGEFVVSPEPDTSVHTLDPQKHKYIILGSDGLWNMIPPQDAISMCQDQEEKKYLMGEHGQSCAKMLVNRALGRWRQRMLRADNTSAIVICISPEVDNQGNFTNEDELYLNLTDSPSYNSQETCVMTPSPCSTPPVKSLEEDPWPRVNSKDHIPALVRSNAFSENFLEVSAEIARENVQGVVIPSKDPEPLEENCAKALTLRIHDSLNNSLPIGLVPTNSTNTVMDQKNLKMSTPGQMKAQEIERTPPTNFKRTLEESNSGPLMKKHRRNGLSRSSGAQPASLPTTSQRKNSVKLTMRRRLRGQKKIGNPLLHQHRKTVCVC
Chain of Calcium and integrin-binding protein 1 (Homo sapiens) (Q99828 whole entry, looked up): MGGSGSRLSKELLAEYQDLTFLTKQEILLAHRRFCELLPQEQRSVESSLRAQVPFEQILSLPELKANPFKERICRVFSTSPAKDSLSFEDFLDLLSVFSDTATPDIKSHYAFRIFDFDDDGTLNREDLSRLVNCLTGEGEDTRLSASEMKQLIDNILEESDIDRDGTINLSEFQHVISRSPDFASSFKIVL

SMILES | Potency [1] | Potency [2] | outcome [3] | Potency [4] | Potency [5] | outcome [6] | Potency [7] | Potency [8] | Potency [9] | Potency [10] | Potency [11] | Potency [12]
Nc1nc2c(ncn2COC(CO)CO)c(=O)[nH]1 | inactive | inactive | inactive | inactive | inactive | inactive | inactive | inactive | inactive | – | – | –
COc1cc2nc(N(C)CCCNC(=O)C3CCCO3)nc(N)c2cc1OC (stereo not drawn) | inactive | inactive | inactive | – | inactive | inactive | inactive | inactive | inactive | inactive | inactive | –
C[C@](N)(Cc1ccc(O)c(O)c1)C(=O)O | inactive | inactive | inactive | inactive | – | – | inactive | inactive | inactive | inactive | inactive | –
OCCN(CCO)c1nc(N2CCCCC2)c2nc(N(CCO)CCO)nc(N3CCCCC3)c2n1 | inactive | inactive | inactive | inactive | inactive | inactive | inactive | 14.1 µM (active) | inactive and 11.2 µM (active) | – | inactive | –
C[C@H]1c2cccc(O)c2C(O)=C2C(=O)[C@]3(O)C(O)=C(C(N)=O)C(=O)[C@@H](N(C)C)[C@@H]3[C@@H](O)[C@@H]21 | inactive | inactive | inactive | inactive | inactive | inactive | inactive | inactive | inactive | inactive | inactive | –
O=C(c1ccc(F)cc1)C1CCN(CCn2c(=O)[nH]c3ccccc3c2=O)CC1 | inactive | inactive | inactive | – | inactive | inactive | inactive | inactive | inactive | inactive | inactive | –
NC(=O)OCC(COC(N)=O)c1ccccc1 | inactive | inactive | inactive | inactive | inactive | inactive | inactive | inactive | inactive | inactive | inactive | –
CCN1CCCC1CNC(=O)c1cc(S(=O)(=O)CC)c(N)cc1OC (stereo not drawn) | inactive | inactive | inactive | inactive | inactive | inactive | inactive | inactive | inactive | inactive | inactive | –
CN1CCN2c3ccccc3Cc3ccccc3C2C1 (stereo not drawn) | inactive | inactive | inactive | – | inactive | inactive | inactive | inactive | inactive | inactive | inactive | –
Nc1nnc(-c2cccc(Cl)c2Cl)c(N)n1 | inactive | inactive | inactive | inactive | inactive | inactive | inactive | inactive | inactive | – | – | –
COc1nc(C)nc(Cl)c1NC1=NCCN1 | inactive | inactive | inactive | inactive | inactive | inactive | inactive | inactive | inactive | inactive | inactive | –
CN1CCC(=C2c3ccccc3C=Cc3ccccc32)CC1 | inactive | inactive | inactive | inactive | inactive | inactive | inactive | inactive | inactive | inactive | inactive | –
CCOC(=O)C(C)(C)Oc1ccc(Cl)cc1 | inactive | inactive | inactive | inactive | inactive | inactive | inactive | inactive | inactive | inactive | inactive | –
O=C(CCCN1CCC(O)(c2ccc(Cl)cc2)CC1)c1ccc(F)cc1 | inactive | inactive | inactive | – | inactive | inactive | inactive | inactive | inactive | inactive | inactive | –
CCOC(=O)Nc1ccc(NCc2ccc(F)cc2)nc1N | inactive | inactive | inactive | inactive | inactive | – | inactive | – | inactive | – | – | –
Nc1c2c(nc3ccccc13)CCCC2 | inactive | inactive | inactive | inactive | inactive | inactive | inactive | inactive | inactive | inactive | inactive | –
COc1ccccc1OCCNCC(O)COc1cccc2[nH]c3ccccc3c12 (stereo not drawn) | inactive | inactive | inactive | – | inactive | inactive | inactive | inactive | inactive | inactive | inactive | –
CC(CCc1ccc(O)cc1)NCCc1ccc(O)c(O)c1 (stereo not drawn) | inactive | inactive | inactive | – | inactive | inactive | inactive | inactive | inactive | inactive | inactive | –
Cc1ccc(C(=O)Nc2ccc(S(=O)(=O)O)c3cc(S(=O)(=O)O)cc(S(=O)(=O)O)c23)cc1NC(=O)c1cccc(NC(=O)Nc2cccc(C(=O)Nc3cc(C(=O)Nc4ccc(S(=O)(=O)O)c5cc(S(=O)(=O)O)cc(S(=O)(=O)O)c45)ccc3C)c2)c1 | inactive | inactive | inactive | inactive | 3.98 µM (active) | – | inactive | – | inactive | inactive | 11.2 µM (active) | –
O=C1c2c(O)ccc(O)c2C(=O)c2c(NCCNCCO)ccc(NCCNCCO)c21 | 2.24 µM (active) | 11.8 µM (active) | inactive | 0.93 µM (active) | inactive | inactive | – | 20 µM (active) | 30.4 µM (active) and 25.1 µM (active) | 31.6 µM (active) | 10 µM (active) | 22.4 µM (active) and 20 µM (active)
CC1COc2c(N3CCN(C)CC3)c(F)cc3c(=O)c(C(=O)O)cn1c23 (stereo not drawn) | inactive | inactive | inactive | inactive | inactive | inactive | inactive | – | – | – | – | –
Clc1ccc2c(c1)C(N1CCNCC1)=Nc1ccccc1O2 | inactive | inactive | inactive | – | inactive | inactive | inactive | inactive | inactive | inactive | inactive | –
CC12CC3CC(C)(C1)CC(N)(C3)C2 | inactive | inactive | inactive | inactive | inactive | inactive | inactive | inactive | inactive | inactive | inactive | –
Cc1cn([C@H]2C=C[C@@H](CO)O2)c(=O)[nH]c1=O | inactive | inactive | inactive | – | inactive | inactive | inactive | inactive | inactive | inactive | inactive | –
CN1CCN(CCCN2c3ccccc3Sc3ccc(Cl)cc32)CC1 | inactive | inactive | inactive | – | inactive | inactive | inactive | – | inactive | inactive | inactive | –
